Source: PubChem
Rows were chosen to be rich in hits. Some 1.2% of all compounds tested hit in one or more screens of this group.
NOD2 RIPK2 PPI = inhibitors of human NOD2-RIPK2 interaction; O43353; CHO BLA complementation NOD2-RIPK2, CCF4 ratio; inhibition, % at 4.98 µM; 0.38% of 360,000 active; AID 624267; in the data active = inhibition above about 21%
TLR9-MyD88 block = inhibitors of human TLR9-MyD88 binding; Q9NR96+Q99836; CHO BLA complementation TLR9-MyD88, CCF4 FRET ratio; inhibition, % at 4.98 µM; 0.21% of 340,000 active;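 active = inhibition above the mean over all tested compounds plus 3 SD, cut at about 21% in these data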
NPR1 activator = GC-A (human) enzyme activation; HEK293 GC-A cells, cGMP TR-FRET, EC30 ANP; 0% at EC30 ANP, 100% saturating ANP; activation, % at 10 µM; 0.14% of 370,000 active; in the data active = activation above about 40%
NPR2 activator = GC-B (human) receptor activation | HEK293-GC-B cells, CNP EC30, cGMP TR-FRET; 0% at EC30 CNP, 100% saturating CNP | activation, % at 10 µM | 0.11% of 370,000 active;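 active = activation at 10 µM reaching about 35% in either raw or pattern-adjusted values, limit read from the data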
TLR4-MyD88 BLA = inhibitors of human TLR4-MyD88 binding; HeLa CL3-4 TLR4/MyD88 BLA complementation, FRET ratio; 0.18% of 200,000 active; inhibition, % at 8.4 µM; O00206+Q99836; AID 861; in the data active = inhibition above about 25%
Neddyl block = inhibitors of human cullin neddylation; inhibition, % at 25 µM; P61081+Q13564; 0.58% of 360,000 active; TR-FRET cullin neddylation, biochemical; in the data active = inhibition above about 36%
Hits are given with their value; i = inactive; nt = not tested or not shown.

SMILES	NOD2 RIPK2 PPI	TLR9-MyD88 block	NPR1 activator	NPR2 activator	TLR4-MyD88 BLA	Neddyl block
O=C(c1ccc(Br)o1)N1CCN(c2ccc(F)cc2)CC1	i	i	i	i	i	i
CCN1CCN(c2cc(C)c3cc(NC(=O)c4ccc(OC)c(OC)c4)ccc3n2)CC1	i	i	i	46.8	i	i
CC(=O)CC[C@@H]1CC[C@]2(CCCN(C(=O)C3CCCCC3)C2)O1	nt	nt	i	i	nt	nt
Cc1c(/C=N/NC(=O)c2cccnc2)c2ccccc2n1Cc1ccccc1	i	nt	58	i	i	i
COC(=O)[C@]12C[C@H](CC(=O)N3CCN(C(=O)C4CC4)CC3)C(=O)N(Cc3ccco3)C1=C[C@H](C(C)(C)C)O[C@@H]2C	nt	nt	i	i	nt	nt
CCC(C)N(C(C)CC)S(=O)(=O)c1ccc2[nH]c(=O)oc2c1 (configuration not stated)	nt	nt	i	i	nt	nt
Nc1nc2ccccc2n1C(=O)c1ccccc1	i	i	i	i	i	41.3
CC1(C)CC(NC(=O)COc2ccc3c4c(c(=O)oc3c2)CCCC4)CC(C)(C)N1	i	i	i	i	nt	60
N#C/C(=C/c1ccc(N2CCOCC2)o1)c1ccc(Br)cc1	25.2	i	i	i	i	i
COCC(=O)N[C@@H]1c2ccccc2CC[C@@H]1OCc1ccccc1	i	i	i	i	nt	i
C/C(=N\NC(=O)c1cc2ccccc2cc1O)c1ccc(C)o1	i	i	i	i	nt	40
CCc1ccccc1N(C(=O)c1snc(C(N)=O)c1N)C(C(=O)NCC1CCCO1)c1ccc(OC)c(OC)c1 (configuration not stated)	i	i	i	i	nt	nt
CN1CCCC(n2nc(Cc3ccc(Cl)cc3)c3ccccc3c2=O)CC1 (configuration not stated)	i	i	i	118	nt	i
COc1ccc(NC(=O)CCN2CCCC(C)C2)cc1 (configuration not stated)	i	i	i	i	i	i
COc1ccc(CCNC(=O)c2c(N)[nH]c(C(=O)c3ccccc3)c2-c2ccc(N(C)C)cc2)cc1	nt	nt	i	i	nt	nt
COC(OC)C1Nc2ccccc2C(=O)N1c1ccc(F)cc1 (configuration not stated)	i	i	i	i	nt	43
CCC[C@H]1[C@@H](NC(=O)c2cccc(N(C)C)c2)CC[C@@]23CCCN2C(=O)CCC[C@@H]13	nt	nt	i	i	nt	nt
Cc1ccccc1C(=O)N1CCN(c2nc(N3CCOCC3)nc(N3CCOCC3)n2)CC1	i	i	i	i	i	i
COc1ccc(-c2ccc3nnc(SCC(=O)NCC4CCCO4)n3n2)cc1 (configuration not stated)	i	i	i	i	nt	59
Brc1ccc(N=NNc2ccccc2)cc1	i	i	44.6	i	nt	i
O=C(N/N=C/c1cc(Br)c(O)c(Br)c1)c1cc2c(ccc3ccccc32)o1	i	i	i	i	nt	51.3
N#C/C(=C/c1ccc(N2CCCCCC2)o1)c1ccc(F)cc1	39.1	23.7	nt	nt	i	i
COc1ccc(CNCC#Cc2ccc(C(F)(F)F)cc2)c(OC)c1	nt	nt	i	i	nt	nt
Cc1cc2[nH]c(=S)[nH]c2cc1C	i	i	i	i	i	i
Cc1ccc(-n2c(SCC(=O)Nc3cc(C)on3)nc3c([nH]c4ccccc43)c2=O)cc1	i	i	78.8	i	i	i
SMILES	NOD2 RIPK2 PPI	TLR9-MyD88 block	NPR1 activator	NPR2 activator	TLR4-MyD88 BLA	Neddyl block
CC(=O)c1sc2nc(-c3ccco3)ccc2c1N	i	nt	i	i	nt	82
O=C(O)CCS(=O)(=O)c1nc(-c2cccs2)cc(C(F)(F)F)n1	i	i	i	i	i	i
N#CCCN(Cc1cccnc1)CN1C(=O)c2ccccc2C1=O	i	i	i	i	nt	i
Cc1ccc(C)c(NC(=O)C2CCCN(S(=O)(=O)c3cccnc3)C2)c1 (configuration not stated)	i	i	i	i	nt	i
N#C/C(=C\c1cn(Cc2ccc(C#N)cc2)c2ccccc12)C(=O)NCc1cccs1	i	i	i	i	i	43
C#CCOCCOCCOCCNc1nc(N2CCN(C(=O)CCCCCCCCCCNC(=O)[C@@H](CCSC)n3cc(CCO)nn3)CC2)nc(N2CCN(C(=O)CCCCCCCCCCNC(=O)[C@H](CO)n3cc(CCCCCN)nn3)CC2)n1	i	i	nt	nt	nt	i
Cc1ccccc1C(=O)N1CCN(c2ccc(N3CCOCC3)nn2)CC1	i	i	i	i	nt	60
CC(=O)Nc1ccc(S(=O)(=O)Nc2nc3ccccc3nc2Nc2ccccc2)cc1	i	i	i	i	i	nt
[O-][n+]1cccc2cccc(O)c21	i	i	i	i	nt	i
CC(C)C[C@H](NC1(C(=O)NCCc2c[nH]c3ccccc23)CCN(C)CC1)C(=O)NCCCc1ccccc1	nt	nt	i	i	nt	nt
